Common to all, as to set-up: scale not given: direction of the effect not stated beside the values
Assay [1] has as its target Protein translocase subunit SecA (Escherichia coli (strain K12)) (UniProt P10408). Briefly: Assay to Identify E. coli SecA ATPase Inhibitors. In kind it is functional. The conditions noted are these: 30 µM.
Assay [2] addresses T1, Ubiquitin-activating enzyme e1, putative (Leishmania donovani (strain BPK282A1)) (UniProt E9BSI1).
T1 sequence (whole entry): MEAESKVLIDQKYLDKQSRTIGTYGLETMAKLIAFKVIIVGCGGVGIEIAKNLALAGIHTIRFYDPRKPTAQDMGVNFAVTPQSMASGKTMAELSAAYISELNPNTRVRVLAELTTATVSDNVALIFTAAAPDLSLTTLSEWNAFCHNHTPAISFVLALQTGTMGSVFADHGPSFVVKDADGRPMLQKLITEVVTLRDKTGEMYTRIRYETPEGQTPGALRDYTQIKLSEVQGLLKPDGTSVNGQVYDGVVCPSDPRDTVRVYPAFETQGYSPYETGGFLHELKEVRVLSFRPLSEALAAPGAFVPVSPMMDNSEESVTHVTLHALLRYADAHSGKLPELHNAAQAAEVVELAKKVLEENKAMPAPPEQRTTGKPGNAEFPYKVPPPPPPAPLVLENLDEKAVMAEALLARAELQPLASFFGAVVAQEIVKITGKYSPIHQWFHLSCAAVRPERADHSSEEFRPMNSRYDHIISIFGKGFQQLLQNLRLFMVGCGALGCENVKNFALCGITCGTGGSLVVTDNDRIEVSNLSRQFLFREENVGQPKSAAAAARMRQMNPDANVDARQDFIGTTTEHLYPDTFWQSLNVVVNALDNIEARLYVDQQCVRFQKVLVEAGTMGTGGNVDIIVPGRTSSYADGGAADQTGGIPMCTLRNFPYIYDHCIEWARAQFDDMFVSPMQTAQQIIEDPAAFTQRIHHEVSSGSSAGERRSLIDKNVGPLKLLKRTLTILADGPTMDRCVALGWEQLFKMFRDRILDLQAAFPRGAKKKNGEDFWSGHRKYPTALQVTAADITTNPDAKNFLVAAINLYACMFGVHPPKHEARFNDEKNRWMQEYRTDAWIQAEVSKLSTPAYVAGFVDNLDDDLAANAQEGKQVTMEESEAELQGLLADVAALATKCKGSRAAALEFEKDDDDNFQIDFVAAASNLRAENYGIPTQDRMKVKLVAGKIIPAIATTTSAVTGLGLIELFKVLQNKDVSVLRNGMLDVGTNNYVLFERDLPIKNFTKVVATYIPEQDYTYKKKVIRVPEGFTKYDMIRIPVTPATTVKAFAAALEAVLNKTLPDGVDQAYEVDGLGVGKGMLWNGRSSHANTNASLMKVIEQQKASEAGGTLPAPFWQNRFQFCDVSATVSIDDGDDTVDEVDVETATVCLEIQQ
Briefly: Leishmania donovani Ubiquitin Activating Enzyme (LdE1). In kind it is functional. The conditions noted are these: 30 µM.

The target of assay [3] is AMP-activated protein kinase, AMPK (Homo sapiens) (UniProt P54646+O43741+P54619+Q9UGJ0+Q9Y478+Q13131+Q9UGI9). The assay can be described thus: AMP-dependent Kinase enzyme assay. An in vitro enzyme assay that detects ADP turnover that is directly proportional to AMPK activity. This uses naive AMPK that is activated during the assay with MK-8722. In kind it is functional. As to conditions: 30 µM.

For assay [4], the target named is Sialic acid-binding Ig-like lectin 9 (Homo sapiens) (UniProt Q9Y336). Briefly: Hs-Siglec9 ALPHAscreen SOP 20170721. As to conditions: 10 µM.
Chain of Sialic acid-binding Ig-like lectin 9 (Homo sapiens) (Q9Y336 whole entry): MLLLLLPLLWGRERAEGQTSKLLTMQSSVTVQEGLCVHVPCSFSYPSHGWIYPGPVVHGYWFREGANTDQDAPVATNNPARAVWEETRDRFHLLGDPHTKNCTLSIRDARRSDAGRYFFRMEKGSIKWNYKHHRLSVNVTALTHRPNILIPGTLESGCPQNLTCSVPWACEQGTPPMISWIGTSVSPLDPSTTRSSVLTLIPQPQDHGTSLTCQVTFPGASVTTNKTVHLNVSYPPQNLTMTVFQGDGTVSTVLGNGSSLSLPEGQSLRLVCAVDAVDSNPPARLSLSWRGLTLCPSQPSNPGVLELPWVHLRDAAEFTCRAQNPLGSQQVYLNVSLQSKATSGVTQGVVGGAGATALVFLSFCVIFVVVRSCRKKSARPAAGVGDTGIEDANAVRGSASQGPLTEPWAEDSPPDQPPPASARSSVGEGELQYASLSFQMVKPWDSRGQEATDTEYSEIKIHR
The next assay relates to Trypanosoma cruzi. The assay can be described thus: Trypanosoma cruzi phosphomannomutase and mannose-1-phosphate guanylyltransferase assay. In kind it is functional. The conditions noted are these: 10 µM.
The target of assay [5] is T2, Arginase-2, mitochondrial (Homo sapiens) (UniProt P78540).
T2 sequence (whole entry): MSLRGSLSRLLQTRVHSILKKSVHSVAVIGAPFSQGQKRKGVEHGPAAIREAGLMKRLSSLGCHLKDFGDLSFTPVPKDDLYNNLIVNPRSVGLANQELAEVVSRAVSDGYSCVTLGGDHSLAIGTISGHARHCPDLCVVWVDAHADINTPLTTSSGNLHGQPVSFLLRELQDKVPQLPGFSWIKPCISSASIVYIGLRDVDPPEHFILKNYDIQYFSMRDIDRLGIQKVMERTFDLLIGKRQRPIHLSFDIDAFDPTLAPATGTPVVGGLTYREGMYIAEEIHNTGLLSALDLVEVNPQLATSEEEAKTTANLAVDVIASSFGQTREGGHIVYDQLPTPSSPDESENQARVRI
Briefly: in vitro enzyme assay to detect the production of urea directly proportional to the activity of Arginase II. Note: in the data most compounds retested in dose-response had high values. The conditions noted are these: 33.3 µM. In kind it is functional.

For assay [6], the target named is T3, Proteasome subunit beta (Trypanosoma cruzi) (UniProt O96673).
T3 sequence (whole entry): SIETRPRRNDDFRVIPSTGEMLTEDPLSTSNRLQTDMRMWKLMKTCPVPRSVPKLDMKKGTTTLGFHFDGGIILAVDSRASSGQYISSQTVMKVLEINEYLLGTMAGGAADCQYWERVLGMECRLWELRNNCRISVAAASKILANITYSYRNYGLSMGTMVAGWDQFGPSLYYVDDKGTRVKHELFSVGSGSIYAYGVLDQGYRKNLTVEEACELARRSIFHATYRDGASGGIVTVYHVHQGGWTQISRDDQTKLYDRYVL
The assay can be described thus: Trypanosoma cruzi proteasome chymotrypsin-like activity (TcProtChymo) assay. Note: in the data most compounds retested in dose-response had high values. In kind it is functional. The conditions noted are these: 9.37 µM.

For another assay, the species on record is Homo sapiens. The assay can be described thus: To identify inhibition of the IFN signalling (Jak-Stat) pathway via expression of an eGFP reporter gene under the control of an IFN-stimulated response element (ISRE) containing MxA promoter. In kind it is functional. As to conditions: 30 µM. (In general: In a reporter assay the amount or activity of a reporter protein is the signal.)

Assay [7] addresses T4, Tyrosyl-tRNA synthetase, putative (Trypanosoma cruzi (strain CL Brener)) (UniProt Q4DSP6).
T4 sequence (whole entry): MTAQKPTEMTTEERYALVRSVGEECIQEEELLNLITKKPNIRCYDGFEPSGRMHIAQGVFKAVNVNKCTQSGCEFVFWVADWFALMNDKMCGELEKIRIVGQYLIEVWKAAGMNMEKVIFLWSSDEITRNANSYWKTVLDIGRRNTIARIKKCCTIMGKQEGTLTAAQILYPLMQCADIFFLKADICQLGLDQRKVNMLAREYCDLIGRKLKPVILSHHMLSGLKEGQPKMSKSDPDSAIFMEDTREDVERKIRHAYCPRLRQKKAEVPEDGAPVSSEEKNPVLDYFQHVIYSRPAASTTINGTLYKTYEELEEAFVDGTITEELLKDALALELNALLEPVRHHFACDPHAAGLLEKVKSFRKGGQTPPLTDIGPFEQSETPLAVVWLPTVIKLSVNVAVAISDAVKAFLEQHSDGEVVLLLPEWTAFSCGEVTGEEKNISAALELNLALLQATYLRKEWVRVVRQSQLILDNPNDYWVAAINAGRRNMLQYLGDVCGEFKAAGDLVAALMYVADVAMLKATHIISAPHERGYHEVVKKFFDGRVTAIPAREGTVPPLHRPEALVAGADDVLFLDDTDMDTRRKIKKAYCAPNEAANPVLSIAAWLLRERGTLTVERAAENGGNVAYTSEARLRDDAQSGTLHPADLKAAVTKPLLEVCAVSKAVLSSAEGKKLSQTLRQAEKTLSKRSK
The assay can be described thus: Trypanosoma cruzi tyrosyl tRNA synthetase (TcYRS) _High Tyrosine SOP. Note: in the data most compounds retested in dose-response had high values. The conditions noted are these: 30 µM. In kind it is functional.

Assay [8] addresses T4, Tyrosyl-tRNA synthetase, putative (Trypanosoma cruzi (strain CL Brener)). The assay can be described thus: Trypanosoma cruzi tyrosyl tRNA synthetase (TcYRS) SOP. In kind it is functional. As to conditions: 30 µM.
Assay [9] concerns the target Chromo domain-containing protein 1 (Saccharomyces cerevisiae (strain ATCC 204508 / S288c) (Baker's yeast)) (UniProt P32657). Briefly: ScCHD-1 Enzyme Inhibition Assay. Note: in the data most compounds retested in dose-response had high values. As to conditions: 30 µM. In kind it is functional.

For some of these results: Potency and affinity values are given separately.

Chain of Chromo domain-containing protein 1 (Saccharomyces cerevisiae (strain ATCC 204508 / S288c) (Baker's yeast)) (P32657 whole entry, the tested form may be a part): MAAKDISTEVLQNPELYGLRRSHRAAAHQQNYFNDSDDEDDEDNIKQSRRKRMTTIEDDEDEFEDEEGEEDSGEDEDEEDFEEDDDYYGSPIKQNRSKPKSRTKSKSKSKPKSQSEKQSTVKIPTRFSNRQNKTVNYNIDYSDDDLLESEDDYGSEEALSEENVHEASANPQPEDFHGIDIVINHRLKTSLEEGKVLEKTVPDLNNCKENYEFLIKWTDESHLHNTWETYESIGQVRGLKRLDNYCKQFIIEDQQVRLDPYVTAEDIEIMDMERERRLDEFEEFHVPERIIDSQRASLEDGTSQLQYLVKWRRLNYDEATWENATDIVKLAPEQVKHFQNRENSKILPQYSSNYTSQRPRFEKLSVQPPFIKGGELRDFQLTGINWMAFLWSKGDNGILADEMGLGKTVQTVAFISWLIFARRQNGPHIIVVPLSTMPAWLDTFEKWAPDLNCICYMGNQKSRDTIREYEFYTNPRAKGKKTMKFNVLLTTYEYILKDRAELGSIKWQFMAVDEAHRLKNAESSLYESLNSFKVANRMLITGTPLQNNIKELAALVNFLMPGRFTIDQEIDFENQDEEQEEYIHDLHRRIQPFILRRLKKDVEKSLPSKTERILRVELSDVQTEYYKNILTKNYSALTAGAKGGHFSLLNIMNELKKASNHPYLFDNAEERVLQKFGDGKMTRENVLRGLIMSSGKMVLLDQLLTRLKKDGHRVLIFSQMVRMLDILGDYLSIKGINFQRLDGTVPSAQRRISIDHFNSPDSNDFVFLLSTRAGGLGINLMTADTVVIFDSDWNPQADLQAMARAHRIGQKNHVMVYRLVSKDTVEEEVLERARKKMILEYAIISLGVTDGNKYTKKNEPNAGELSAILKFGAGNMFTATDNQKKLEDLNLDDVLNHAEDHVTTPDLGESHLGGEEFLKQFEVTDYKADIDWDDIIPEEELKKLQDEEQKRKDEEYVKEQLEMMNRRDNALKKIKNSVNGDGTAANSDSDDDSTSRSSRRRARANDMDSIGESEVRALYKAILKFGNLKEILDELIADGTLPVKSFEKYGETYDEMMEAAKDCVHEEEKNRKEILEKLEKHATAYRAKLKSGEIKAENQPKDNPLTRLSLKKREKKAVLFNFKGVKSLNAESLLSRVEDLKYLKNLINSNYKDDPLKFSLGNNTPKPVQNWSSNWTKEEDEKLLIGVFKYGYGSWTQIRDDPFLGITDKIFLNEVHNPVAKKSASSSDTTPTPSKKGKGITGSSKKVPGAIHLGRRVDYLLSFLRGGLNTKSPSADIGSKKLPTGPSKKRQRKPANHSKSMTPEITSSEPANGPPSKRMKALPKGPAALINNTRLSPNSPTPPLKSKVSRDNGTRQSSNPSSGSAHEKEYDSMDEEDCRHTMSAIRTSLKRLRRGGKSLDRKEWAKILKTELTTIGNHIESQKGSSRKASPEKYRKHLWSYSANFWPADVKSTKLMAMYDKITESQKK
Chain of Protein translocase subunit SecA (Escherichia coli (strain K12)) (P10408 whole entry): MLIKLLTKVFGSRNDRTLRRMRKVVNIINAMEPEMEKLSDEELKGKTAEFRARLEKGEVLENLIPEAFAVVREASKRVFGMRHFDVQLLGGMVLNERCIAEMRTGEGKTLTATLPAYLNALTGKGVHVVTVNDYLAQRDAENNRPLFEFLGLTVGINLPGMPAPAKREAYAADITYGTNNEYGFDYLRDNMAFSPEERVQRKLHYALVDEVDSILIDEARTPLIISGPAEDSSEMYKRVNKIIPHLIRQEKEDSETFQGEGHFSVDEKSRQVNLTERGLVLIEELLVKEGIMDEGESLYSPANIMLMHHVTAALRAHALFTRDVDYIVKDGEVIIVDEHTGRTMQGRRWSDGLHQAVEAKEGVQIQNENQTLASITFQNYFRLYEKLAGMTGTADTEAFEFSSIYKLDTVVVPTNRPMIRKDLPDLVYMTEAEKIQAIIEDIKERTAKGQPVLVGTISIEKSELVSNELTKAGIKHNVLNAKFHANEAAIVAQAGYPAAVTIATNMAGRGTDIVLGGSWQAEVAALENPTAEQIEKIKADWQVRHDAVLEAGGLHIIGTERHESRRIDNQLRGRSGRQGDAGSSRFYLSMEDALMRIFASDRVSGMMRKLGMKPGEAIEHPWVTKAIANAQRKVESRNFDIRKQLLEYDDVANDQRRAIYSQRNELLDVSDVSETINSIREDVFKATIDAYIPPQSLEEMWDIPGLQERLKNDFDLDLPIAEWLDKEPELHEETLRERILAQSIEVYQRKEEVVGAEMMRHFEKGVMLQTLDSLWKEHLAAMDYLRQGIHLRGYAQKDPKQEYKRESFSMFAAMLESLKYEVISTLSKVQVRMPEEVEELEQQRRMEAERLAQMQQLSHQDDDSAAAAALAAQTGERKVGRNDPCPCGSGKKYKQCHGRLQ

In the case of `Fc1cccc(N2CCCC3(C2)CN(c2ncccn2)CCO3)c1` (stereo unspecified), the Percent Effect in assay [1] is -0.397%; in assay [2], 13%; in assay [3] it was 2.68%; in [4] it was -5.04%; with Trypanosoma cruzi it was -2.66%; in assay [5], 3.23%. In addition, the Percent Effect is 9.4% in assay [6]; 23.1% in the assay listed under Homo sapiens; 7.41% in assay [7]; 14.1% in assay [8]; -4.87% in [9].

As for `CCc1ncncc1C(=O)N1CCN(Cc2c(C)noc2C)CC1`, the Percent Effect in assay [1] is -5.8%; in [2], 13.2%; in [3], -4.4%; in assay [4] it was 4.23%; in the assay on Trypanosoma cruzi, 2.89%; in assay [5], 0.36%. Also, the Percent Effect was 3.98% in assay [6]; -0.539% in the assay listed under Homo sapiens; 7.39% in assay [7]; 16.1% in assay [8]; -0.381% in assay [9].

With `CN1CCCN(C(=O)NCc2csc(Br)c2)CC1`, the Percent Effect in assay [1] was -5.63%; in [2], 10.8%; in [3] it was -0.581%; in assay [4], 13.3%; in the assay with Trypanosoma cruzi, 0.0929%; in assay [5] it was 3.88%. Besides, the Percent Effect is 3.05% in assay [6]; 15.4% in the assay listed under Homo sapiens; 6.93% in [7]; 18.3% in assay [8]; -0.533% in assay [9].

As for `CCn1nc(CNC(=O)C2CC(=O)N(C3CCCC3)C2)c2ccccc21` (stereo unspecified), the Percent Effect in [1] was -9.13%; in assay [2] it was 2.7%; in assay [3], 3.05%; in assay [4] it was 28.4%; with Trypanosoma cruzi, -1.74%; in assay [5], -2.86%. The Percent Effect is 3.79% in assay [6]; 10.4% in the assay listed under Homo sapiens; -0.529% in [7]; 2.44% in assay [8]; -3.19% in assay [9].

`CN(C)CCN(Cc1cccc(C(F)(F)F)c1)C(=O)c1cc[nH]n1`: the Percent Effect is 1.05% in [1]; -4.17% in [2]; -0.743% in [3]; -0.91% in assay [4]; -4.57% in the assay on Trypanosoma cruzi; 2.65% in assay [5]. The Percent Effect in assay [6] is 5.61%; in the assay filed under Homo sapiens, 6.86%; in assay [7], -3.16%; in assay [8], -10.3%; in assay [9], -3.17%.

On to `O=C(N1CCCO1)[C@@]12CCO[C@@H]1CCN(C1CCCCC1)C2`, for which the Percent Effect in assay [1] was -5.99%; in assay [2], 16%; in [3], -8.58%; in [4], 1.15%; in the assay with Trypanosoma cruzi it was 0%; in assay [5], -50.7%. The Percent Effect in [6] is 4.96%; in the assay listed under Homo sapiens it was -2.54%; in [7], -105%; in assay [8], 15%; in [9] it was -10.2%.

For the compound `CCCc1nc(CN2CCCC(Cn3cncn3)C2)no1` (stereo unspecified), the Percent Effect in assay [1] was -6.43%; in [2] it was -1.27%; in assay [3], 0.957%; in assay [4] it was -0.585%; in the assay on Trypanosoma cruzi it was 0.718%; in assay [5], 0.215%. Also, the Percent Effect is 2.06% in [6]; 4.36% in the assay filed under Homo sapiens; 5.21% in [7]; 15.2% in assay [8]; -25.2% in [9].

In the case of `CC(C)COCc1cncc2c1CCN(Cc1cnn(C)c1)C2`, the Percent Effect in assay [1] was -5.06%; in assay [2] it was 7.79%; in assay [3], 2.31%; in [4], 5.43%; in the assay on Trypanosoma cruzi, -0.688%; in [5], -29%. Moreover, the Percent Effect was 4.16% in assay [6]; -12.6% in the assay listed under Homo sapiens; 7.53% in assay [7]; 11.1% in assay [8]; 133% in [9].

Regarding `c1ccc2oc(CCCN3CCCC3Cn3cncn3)nc2c1` (stereo unspecified), the Percent Effect was -1.49% in [1]; 0% in assay [2]; 0.485% in assay [3]; 12.2% in assay [4]; -1.02% in the assay with Trypanosoma cruzi; 3.51% in assay [5]. Further, the Percent Effect in assay [6] worked out at 5.92%; in the assay listed under Homo sapiens, 13.6%; in assay [7] it was 7.92%; in [8], 6.1%; in assay [9] it was 7.47%.

With `COCCN1CCN(CCCS(=O)(=O)c2ccccc2)CC1C` (stereo unspecified), the Percent Effect was -1.14% in assay [1]; -5.41% in assay [2]; -5.83% in [3]; 0.945% in assay [4]; 6.22% in the assay with Trypanosoma cruzi; 0.554% in assay [5]. Further, the Percent Effect in assay [6] is 4.13%; in the assay filed under Homo sapiens, -19.8%; in [7] it was 4.95%; in assay [8], 1.22%; in [9], -0.0339%.

On to `CCc1ccc(C(=O)N2CCN(CCS(C)(=O)=O)CC2)o1`, for which the Percent Effect in assay [1] was -3.79%; in assay [2] it was -5.26%; in assay [3], 3.96%; in assay [4] it was 8.99%; with Trypanosoma cruzi, -0.752%; in [5], 0.383%. The Percent Effect amounted to 4.18% in assay [6]; 10.7% in the assay listed under Homo sapiens; 5.39% in assay [7]; 7.32% in assay [8]; 0.21% in assay [9].
